According to PubChem BioAssay AID1159580 (chemical genetic matrix, 2015):
About 2,000 (36%) of roughly 5,500 compounds were called active. About 18% were inconclusive and are not listed. No stated cut-off is given here; in the data, active means normalized growth mostly below about 0.91 (no sharp cut-off); inconclusive means no clear call, values can overlap the other calls; inactive means mostly above about 0.92. The list shows a part of the results.

Test: chemical genetic growth profiling, strain panel (AID 1159580);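 further: tested at 20 µM; growth read once vehicle control cultures reached saturation at 30 °C; 1 = growth at the plate median or of vehicle wells; lower values mean less growth of the strain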
Conditions: S. cerevisiae deletion strains, growth OD

Measured: normalized growth

O=c1c(-c2cc(O)c(O)c(O)c2)coc2cc(O)c(O)c(O)c12
inactive: locus YAL030W, strain snc1, active compounds read low 0.999 | locus YBL061C, strain skt5, active compounds read low 0.94 | locus YBR009C, strain hhf1, active compounds read low 0.975 | locus YBR021W, strain FUR4, active compounds read low 1.03 | locus YBR171W, strain sec66, active compounds read low 0.991 | locus YBR279W, strain paf1, active compounds read low 0.97 | locus YCL011C, strain gbp2, active compounds read low 0.979 | locus YCL016C, strain dcc1, active compounds read low 0.99 | locus YCL061C, strain MRC1, active compounds read low 0.97 | locus YCL069W, strain vba3, active compounds read low 0.996 | locus YCR088W, strain abp1, active compounds read low 1.03 | locus YDL005C, strain med2, active compounds read low 1.02 | locus YDL040C, strain nat1, active compounds read low 1.02 | locus YDL185W, strain tfp1, active compounds read low 0.944 | locus YDL192W, strain arf1, active compounds read low 0.927 | locus YDR001C, strain nth1, active compounds read low 1.01 | locus YDR101C, strain arx1, active compounds read low 0.918 | locus YDR159W, strain sac3, active compounds read low 0.981 | locus YDR195W, strain ref2 0.993 | locus YDR297W, strain sur2, active compounds read low 0.987 | locus YDR318W, strain mcm21, active compounds read low 0.986 | locus YDR388W, active compounds read low 0.983 | locus YDR392W, strain spt3, active compounds read low 0.899 | locus YDR502C, strain sam2, active compounds read low 0.931 | locus YEL003W, strain gim4, active compounds read low 0.958 | locus YEL037C, strain rad23, active compounds read low 0.937 | locus YEL061C, strain CIN8 (second series), active compounds read low 1 | locus YER016W, strain bim1, active compounds read low 1 | locus YER110C, active compounds read low 1 | locus YER155C, strain BEM2 (second series), active compounds read low 0.935 | locus YER155C, strain BEM2, active compounds read low 0.991 | locus YER167W, strain BCK2, active compounds read low 0.972 | locus YFR010W, strain ubp6, active compounds read low 0.915 | locus YGL078C, strain dbp3, active compounds read low 0.991 | locus YGL167C, strain pmr1, active compounds read low 1 | locus YGL227W, strain vid30, active compounds read low 1.05 | locus YGL240W, strain doc1, active compounds read low 1.04 | locus YGR135W, strain pre9, active compounds read low 0.917 | locus YGR252W, strain gcn5, active compounds read low 0.853 | locus YHR013C, strain ard1, active compounds read low 0.88 | locus YHR030C, strain SLT2, active compounds read low 0.952 | locus YHR094C, strain hxt1, active compounds read low 1.01 | locus YHR200W, strain rpn10, active compounds read low 0.957 | locus YIL073C, strain SPO22, active compounds read low 0.686 | locus YIL125W, strain kgd1, active compounds read low 1 | locus YIR030C, strain dcg1, active compounds read low 1 | locus YJL092W, strain hpr5, active compounds read low 1.01 | locus YJL095W, strain BCK1 (second series), active compounds read low 0.986 | locus YJL115W, strain asf1, active compounds read low 1.01 | locus YJL129C, strain trk1, active compounds read low 1.03 | locus YJL134W, strain LCB3, active compounds read low 0.943 | locus YJL154C, strain vps35, active compounds read low 1.01 | locus YJL164C, strain tpk1, active compounds read low 0.949 | locus YJL166W, strain qcr8, active compounds read low 0.921 | locus YJL168C, strain set2, active compounds read low 0.982
active: locus YAL021C, strain ccr4, active compounds read low 0.719 | locus YAL026C, strain drs2, active compounds read low 0.876 | locus YBR023C, strain chs3, active compounds read low 0.904 | locus YBR229C, strain ROT2, active compounds read low 0.812 | locus YBR231C, strain swc5, active compounds read low 0.826 | locus YCL029C, strain bik1, active compounds read low 0.751 | locus YDL035C, strain GPR1, active compounds read low 0.787 | locus YDL074C, strain BRE1, active compounds read low 0.698 | locus YDL101C, strain DUN1, active compounds read low 0.462 | locus YDL134C, strain PPH21, active compounds read low 0.777 | locus YDR069C, strain doa4, active compounds read low 0.746 | locus YDR137W, strain rgp1, active compounds read low 0.716 | locus YDR162C, strain NBP2, active compounds read low 0.632 | locus YDR334W, strain swr1, active compounds read low 0.879 | locus YDR335W, strain msn5, active compounds read low 0.885 | locus YEL061C, strain CIN8, active compounds read low 0.878 | locus YER015W, strain faa2, active compounds read low 0.919 | locus YER111C, strain swi4, active compounds read low 0.731 | locus YGL086W, strain mad1, active compounds read low 0.923 | locus YGL173C, strain kem1, active compounds read low 0.872 | locus YGL248W, strain PDE1, active compounds read low 0.851 | locus YGL253W, strain hxk2, active compounds read low 0.878 | locus YGR078C, strain PAC10, active compounds read low 0.817 | locus YGR229C, strain SMI1, active compounds read low 0.328 | locus YHR027C, strain rpn1, active compounds read low 0.893 | locus YHR079C, strain IRE1 (second series), active compounds read low 0.922 | locus YHR129C, strain ARP1, active compounds read low 0.869 | locus YHR142W, strain chs7, active compounds read low 0.808 | locus YIL066C, strain RNR3, active compounds read low 0.774 | locus YJL095W, strain BCK1, active compounds read low 0.331 | locus YJL187C, strain SWE1 (second series), active compounds read low 0.282
